Sampled rows, rich in hits. Any-hit rate of the full collection: about 2.4%.
Pol kappa inh-1 – inhibitors of human DNA polymerase kappa | Q9UBT6 | purified Pol kappa, fluorescent DNA synthesis assay, 10 min | Potency, µM (titrated, usually from 107 µM), for the others: at the top dose activity, negative = inhibition, usual class: inhibitors | 0.53% of 400,000 active | AID 588579; note: potency is the fitted concentration of half-maximal effect; % is set by controls: 0 for no effect and ±100 for the full control effect
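50 nM final substrate added after 15 min RT preincubation of 10 nM Pol kappa with compound; fluorescence read at 0 and 10 min.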
POLI inh – blocks human DNA polymerase iota activity; Q9UNA4; Pol iota fluorescent replication assay, 10 min; Potency, µM (titrated, usually from 115 µM), without a hit: top-dose activity, negative = inhibition, most hits filed as inhibitors; 1% of 390,000 active; note: potency is the fitted concentration of half-maximal effect
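Pol iota at 10 nM preincubated 15 min with compounds at room temperature; reaction started with fluorescent substrate, 50 nM final. Fluorescence read kinetically at 0 and 10 min; buffer-only wells as negative control.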
FEN1 inh – inhibitors of human flap endonuclease 1. Potency, µM (highest dose often 114 µM), for the others: at the top dose activity change, negative = inhibition, most hits filed as inhibitors. 0.35% of 390,000 active. AID 588795. P39748. Recombinant FEN1 flap cleavage, fluorescence, 15 min; note: potency is the fitted concentration of half-maximal effect; % is set by controls: 0 for no effect and ±100 for the full control effect; nearly all actives have a fitted effect of over 65% in size
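FEN1 at 10 nM, compound pretreatment for 15 min (room temperature), 50 nM final substrate to initiate; endpoint reads at 0 and 15 min; DMSO-only plates used as vehicle background.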
Pol beta inh – inhibitors of human DNA polymerase beta. P06746. Pol beta primer extension/strand displacement, fluorescence kinetic. Potency, µM (highest dose often 114 µM), without a hit: at the top dose activity change, negative = inhibition, usual class: inhibitors. 1.3% of 340,000 active; note: potency is the fitted concentration of half-maximal effect; % is set by controls: 0 for no effect and ±100 for the full control effect
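10 nM enzyme + cpd, 15 min RT; start with substrate 50 nM final; read 0 min and after 10 min RT. Corrected, normalized data; 4-parameter Hill curve fit.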
TDP1 block – TDP1 (human) enzyme inhibition. recombinant TDP1, AlphaScreen DNA substrate cleavage. Potency, µM (titrated, usually from 130 µM), for inactives: top-dose activity change, negative = inhibition, hits mostly inhibitors. 0.28% of 350,000 active; note: potency is the fitted concentration of half-maximal effect; % is set by controls: 0 for no effect and ±100 for the full control effect; nearly all actives have a fitted effect of over 40% in size
Target sequence (Q9NUW8 whole entry, looked up): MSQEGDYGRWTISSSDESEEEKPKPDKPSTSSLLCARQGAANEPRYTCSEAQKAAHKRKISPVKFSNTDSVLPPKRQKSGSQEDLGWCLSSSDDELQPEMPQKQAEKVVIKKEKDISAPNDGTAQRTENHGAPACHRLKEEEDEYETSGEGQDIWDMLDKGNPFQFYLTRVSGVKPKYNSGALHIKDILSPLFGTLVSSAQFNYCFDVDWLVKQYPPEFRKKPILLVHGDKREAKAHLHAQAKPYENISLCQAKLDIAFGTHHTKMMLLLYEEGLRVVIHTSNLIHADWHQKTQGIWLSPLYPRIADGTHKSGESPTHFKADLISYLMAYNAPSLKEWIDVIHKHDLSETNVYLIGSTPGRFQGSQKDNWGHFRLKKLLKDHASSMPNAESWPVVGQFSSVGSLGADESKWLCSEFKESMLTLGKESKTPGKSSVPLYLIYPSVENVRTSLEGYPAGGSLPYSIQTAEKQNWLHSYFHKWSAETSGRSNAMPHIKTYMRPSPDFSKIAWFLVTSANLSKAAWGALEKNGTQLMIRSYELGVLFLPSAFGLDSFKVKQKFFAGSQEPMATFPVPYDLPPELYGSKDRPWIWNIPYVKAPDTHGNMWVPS
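Recombinant human Tdp1 (E. coli-expressed, 1 nM final) preincubated with compounds 15 min at room temperature, then 5'-biotin/3'-phosphotyrosine-FITC DNA substrate (15 nM final) added for 5 min. AlphaScreen beads (10 ug/ml final) added 10 min; cleavage lowers signal.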
Pol eta inh-1 – DNA polymerase eta (human) inhibition; recombinant Pol eta, fluorescent DNA replication assay; Potency, µM (titrated, usually from 114 µM), inactives show at the top dose activity change, negative = inhibition, actives largely listed as inhibitors; 1.2% of 390,000 active; AID 588591; note: potency is the fitted concentration of half-maximal effect; % is set by controls: 0 for no effect and ±100 for the full control effect
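Pol eta (10 nM) was preincubated with compounds for 15 min at room temperature, after which fluorescent replication substrate (50 nM final) was added to start the reaction. Fluorescence was read kinetically at 0 and 10 min.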
PGK validate – blocks T. brucei phosphoglycerate kinase; shares compounds with Pol kappa inh-1; TbPGK coupled GAPDH assay, Kinase-Glo luminescence; Potency, µM (titrated, usually from 57.5 µM), inactives show at the highest dose activity change, negative = inhibition, actives largely listed as inhibitors; 79% of 500 active; AID 686980; note: potency is the fitted concentration of half-maximal effect; % is set by controls: 0 for no effect and ±100 for the full control effect; nearly all actives have a fitted effect of over 65% in size
Pol iota confirm – Inhibitors of human DNA polymerase iota, confirmation. Pol iota primer extension, TAMRA/BHQ fluorescence. AID 720496. 77% of 1,500 active. Potency, µM, usual class: inhibitors. shares compounds with Pol kappa inh-1; note: potency is the fitted concentration of half-maximal effect
GALK inh confirm – galactokinase (human) inhibition, confirmation; AID 2015; 70% of 150 active; shares compounds with Pol eta inh-1; Potency, µM (highest dose often 115 µM), for the others: at the top dose activity, negative = inhibition, most hits filed as inhibitors; purified GALK, Kinase-Glo ATP depletion luminescence
GALK redox cs – counter-screen for GALK inhibitors: redox cycling H2O2 generation; shares compounds with Pol eta inh-1; Phenol red-HRP H2O2 redox cycling, absorbance 600 nm; Potency, µM (highest dose often 115 µM), without a hit: at the highest dose activity change, negative = H2O2 signal, hits mostly inhibitors; 40% of 150 active
HEK293 viability – counter-screen for GALK inhibitors: HEK293 cell cytotoxicity; shares compounds with Pol eta inh-1; HEK-293 viability, ATP luminescence (CellTiter-Glo), 24/48 h; Potency, µM (doses to about 46.1 µM), for the others: top-dose activity change, negative = cytotoxicity, hits mostly inhibitors; 10% of 170 active; note: potency is the fitted concentration of half-maximal effect; % is set by controls: 0 for no effect and ±100 for the full control effect
Pol kappa inh-2 – confirmation of human DNA polymerase kappa inhibitors; AID 720501; shares compounds with Pol eta inh-1; Potency, µM, usual class: inhibitors; 76% of 920 active; purified Pol-kappa, fluorescent strand-displacement substrate; note: potency is the fitted concentration of half-maximal effect
Pol eta inh-2 – confirmation of human DNA polymerase eta inhibitors | Pol eta primer extension, TAMRA/BHQ fluorescence, 10 min | Potency, µM, most hits filed as inhibitors | 64% of 2,600 active | shares compounds with Pol eta inh-1 | AID 720502; note: potency is the fitted concentration of half-maximal effect
The depositor's hits bear a star; ? = inconclusive; nt = no result given; [ ] = another dose, or the depositor's remark. Calls come from the whole dose curve; as a rule, active = well fitted curve in the direction sought with a large enough effect; inconclusive = small, poorly fitted or top-dose-only effect, or another doubt; inactive = no such curve, though single readings can be large; an effect the other way counts as inactive or inconclusive.

SMILES | Pol kappa inh-1 | POLI inh | FEN1 inh | Pol beta inh | TDP1 block | Pol eta inh-1 | Pol iota confirm | Pol eta inh-2 | others
CC(CNc1ccccc1O)C(=O)O (stereo not given) | ? | ? | -2% | 8.9µM* | nt | 25µM* | nt | 60* | PGK validate=?
Cc1ccc(CNC(=O)CCS(=O)(=O)c2ccc(Br)cc2)cc1 | 22µM* | 16µM* | -4% | 7.9µM* | 11µM* | 10µM* | 38* | 27* | PGK validate=6.5µM*
Cc1c(NS(=O)(=O)c2cc(C(=O)NCc3cccc(Cl)c3)ccc2Cl)c(=O)n(-c2ccccc2)n1C | -10% | 28% | -18% | nt | nt | -21% | nt | nt
CC1COCC(C)N1C1=C(Cl)C(=O)c2ccccc2C1=O (stereo not given) | -8% | 8.9µM* | -22% | nt | nt | -15% | 42* | 27*
CCOC(=O)C1=C(C)NC2(O)c3ccccc3C(=O)C12O (stereo not given) | 1% | 2% | -8% | 3% | -3% | -14% | nt | nt
CNCc1nc(-c2ccc[nH]2)c2cc(Cl)ccc2n1 | 6% | 19% | ? | nt | nt | nt | nt | nt
CC1=C(C#N)c2nc(N)c(C#N)c(C)c2/C1=C\c1ccc(C)cc1 | nt | nt | nt | 5% | 10% | nt | nt | nt
COCCCNC(=O)/C(C#N)=C/c1ccc(OCC(=O)O)c(OC)c1 | 22µM* | 10µM* | ? | 3.5µM* | -3% | 2.5µM* | 19* | 27*
O=C(CSc1nnc(SCc2ccc(Cl)cc2)s1)N/N=C/c1c[nH]c2ccccc12 | ? | 10µM* | ? | 8.9µM* | 22µM* | 3.2µM* | 8.4* | 19*
CCOc1ccc(C2C(=O)N(C3CCCCCC3)CC(=O)N2Cc2ccc(C)cc2)cc1OC (stereo not given) | -9%[60.1 µM] | -11% | 6% | -13% | 3% | 3% | nt | nt
O=c1c(-c2c(O)cc(O)c3c(=O)cc(-c4ccc(O)cc4)oc23)c(-c2ccc(O)cc2)oc2cc(O)cc(O)c12 | 35µM* | 7.9µM* | 50µM* | 3.2µM* | nt | 3.5µM* | 42* | 43*
NCCCC[C@H](NC(=O)[C@@H]1CCCN1C(=O)[C@@H](N)CCCN=C(N)N)C(=O)N1CCC[C@H]1C(=O)N[C@@H](CCC(N)=O)C(=O)N[C@@H](CCC(N)=O)C(=O)N[C@@H](Cc1ccccc1)C(=O)O | 7%[60.1 µM] | nt | nt | nt | 11% | nt | nt | nt
Cc1cnc2ccccc2c1/C=C/c1ccc(N)cc1 | -17% | -4% | -24% | nt | nt | nt | nt | nt
O=C1C=C(Nc2cccc3cccnc23)c2ccccc2C1=O | ? | 18µM* | 50µM* | ? | 10% | 50µM* | ? | ?
COC(=O)/C(=C\c1ccc([N+](=O)[O-])o1)NC(=O)c1ccccc1 | 5% | -7% | 12% | -1% | 1% | -10% | nt | nt
O=C(Nc1ccc(Cl)c(Cl)c1)Nc1nnc(-c2ccncc2)s1 | ? | ? | -9% | ? | nt | ? | ? | nt
O=C(O)c1cc(-c2ccc(/C=C3\NC(=O)N(c4ccccc4)C3=O)o2)ccc1Cl | 45µM* | ? | ? | 22µM* | 8.9µM* | 4µM* | 34* | 15*
CCOC(=O)N(O)c1ccc(C=Cc2ccccc2)cc1 | 79µM* | 25µM* | -10% | nt | nt | 13µM* | 75* | ? | PGK validate=9.2µM*;Pol kappa inh-2=17*
O=[N+]([O-])c1ccc(C=Nc2ccc(Cl)c([N+](=O)[O-])c2)s1 | nt | nt | nt | ? | -3% | nt | nt | nt
COc1ccc(/C=N/Nc2ncc(Br)cn2)c(OC)c1 | 5% | -4% | ? | 4.5µM* | 5% | 28µM* | 42* | nt | Pol kappa inh-2=15*
CC(NC(=O)CCC(=O)Nc1ccccc1O)c1ccccc1 (stereo not given) | -1% | 49% | 8% | nt | nt | -19% | nt | nt
COc1ccc(C(=O)N(Cc2ccccc2)Cc2ccccc2)c(O)c1 | nt | nt | nt | nt | -1% | nt | nt | nt
CCCSc1nc(C)c(-c2csc(C(C#N)=C3CCCC3)n2)cc1C#N | ? | ? | -18% | -103% | -6% | 45µM* | 67* | 34*
Cc1ccc(S(=O)(=O)Oc2ccc(/C=C3\C(=N)N4N=C(S(C)(=O)=O)SC4=NC3=O)cc2)cc1 | -26% | 16µM* | ? | ? | 0% | 20µM* | ? | 76*
OC[C@@H](O)C(O)[C@H](O)[C@H](O)CO (stereo not given in full) | 18%[60.1 µM] | nt | nt | nt | 6% | nt | nt | nt
CC(=O)c1ccc(NC(=O)CN2C(=O)CCc3cc(S(=O)(=O)N4CCC(C)CC4)ccc32)cc1 | -10%[60.1 µM] | ? | -7% | 35µM* | nt | 25µM* | 53* | 38* | Pol kappa inh-2=?
COc1ccc(N2Cc3cccc(C(=O)N4CCN(C(=O)c5ccco5)CC4)c3C2=O)cc1 | ? | ? | -13% | 10µM* | 11µM* | 5.6µM* | 38* | 60* | Pol kappa inh-2=42*
Nc1ccc(/C=C/c2ccc3cccnc3c2)cc1 | -1% | -19% | 3% | nt | nt | nt | nt | nt
